Measurements published in PubChem BioAssay (Tox21).
Results filed as inconclusive are left out. Entries that show only a call come without a potency. Active and inactive are the calls of the source. Calls come from the whole dose curve; as a rule, active = well fitted cell-killing curve with a large enough effect in the repeat runs; inconclusive = weak or mixed curves, or effect the other way; inactive = flat fitted curve, though single readings scatter.

assay: qHTS assay to identify small molecule agonists of the constitutive androstane receptor (CAR) signaling pathway - cell viability counter screen (AID 1224836); settings: HepG2-CYP2B6-hCAR viability, CellTiter-Fluor, 23 h, PK11195 added to every well; series mostly up to 92.4 µM; note: nearly all actives have a fitted effect of over 45% in size
Description: U.S. Tox21 Program National Center for Advancing Translational Sciences [NCATS] NIH Chemical Genomics Center [NCGC] U.S. Environmental Protection Agency [EPA] National Institutes of Environmental Health Sciences [NIEHS] National Toxicology Program [NTP] U.S. Food and Drug Administration [FDA] Tox21 Assay Overview: The constitutive androstane receptor (CAR) is a nuclear receptor which regulates multiple drug metabolizing enzymes (DMEs) and transporters. Activating CAR will generally increase the transcription and subsequent translation of CYP2B6 and CYP3A4. These two DMEs represent about 50% of the drug metabolizing potential in the body. […] Recently, there have also been studies performed indicating CARs role in energy metabolism and cancer therapy. Therefore, inducing CARs activity could have a potential effect on diabetes and cancer. Identifying environmental toxins and compounds which modulate CAR, through the use of the Tox21 10K compound collection, will be an important step in determining the toxicity and potential therapeutic effects these factors will have on the human body. To differentiate true CAR agonists from cytotoxic substances, the assay is multiplexed with a cell viability assay.
Tox21 Assay Protocol Summary: A double-stable (hCAR and CYP2B6-2.2kb) transfected cell line, derived from human hepatoma (HepG2) cells, was utilized for the duration of the quantitative high-throughput screens. The HepG2-CYP2B6-hCAR cells were dispensed at 2500 cells/4 uL/well in 1536-well white solid bottom plates using a Multidrop Combi. After the assay plates were incubated at 37 C/5% CO2 for 4 hrs, 23 nL of compounds at 15 concentrations (from 5-48 columns) or positive control (from 1 to 4 columns) were transferred to the assay plates using a Pintool station. One uL of PK11195 (final concentration = 0.75 uM) was added, using a Flying Reagent Dispenser, inside each well. After a 23 hr incubation period at 37 C/5% CO2, 1 uL of CellTiter-Fluor reagent was added into each well of the assay plates using a Flying Reagent Dispenser. The fluorescence intensity in the plates was then measured using a ViewLux plate reader.

Compound	Potency
O=C(Cl)c1ccc(C(=O)Cl)cc1	inactive
NCCNCCNCCN	inactive
COC(=O)/C=C\C(=O)OC	inactive
C=CC(C)(C)C	inactive
Brc1ccc(Oc2ccc(Br)cc2)cc1	inactive
CCOC(=O)c1ccc(O)cc1	inactive
O=c1c(O)c(-c2ccc(O)c(O)c2)oc2cc(O)cc(O)c12	inactive
Cc1ccc(C(C)C)cc1	inactive
Cc1cccc(C)c1[N+](=O)[O-]	inactive
CCCOCC(C)O (stereo not given)	inactive
CCCCCC(C)=O	inactive
Clc1cccc(Cl)c1NC1=NCCN1	inactive
Cc1ccc([N+](=O)[O-])cc1N	inactive
Cc1cc(C)c(O)c(C)c1	inactive
OB(O)O	inactive
CCc1cccc(O)c1	inactive
CS(=O)(=O)c1ccc(Cl)cc1	inactive
O=C1O[C@H]([C@H](O)CO)C(O)=C1O	inactive
CN1CCCC1=O	inactive
Cc1ccc(Cl)cc1	inactive

Compound	Potency
CC1(C)[C@@H](O[C@H]2O[C@H](C(=O)O)[C@@H](O)[C@H](O)[C@H]2O[C@@H]2O[C@H](C(=O)O)[C@@H](O)[C@H](O)[C@H]2O)CC[C@]2(C)[C@H]3C(=O)C=C4[C@@H]5C[C@@](C)(C(=O)O)CC[C@]5(C)CC[C@@]4(C)[C@]3(C)CC[C@@H]12	inactive
CCOC(=O)CC(=O)OCC	inactive
CCCCCCCC(=O)O	inactive
O=C1CCCCCCCCCCC1	inactive
COC(=O)CCCCC(=O)OC	inactive
C1CCCNCC1	inactive
OCc1ccc(Cl)cc1Cl	inactive
O=Cc1ccc(CO)o1	inactive
CC(O)CNCC(C)O (stereo not given)	inactive
OCCOCCOCCOCCOCCO	inactive
COc1c(Cl)ccc(Cl)c1C(=O)O	inactive
CC/C(C)=N/O	inactive
COc1ccc([C@@H]2CC(=O)c3c(O)cc(O[C@@H]4O[C@H](CO[C@@H]5O[C@@H](C)[C@H](O)[C@@H](O)[C@H]5O)[C@@H](O)[C@H](O)[C@H]4O)cc3O2)cc1OC	inactive
CC(=O)OCCC(C)C	inactive
C[n+]1ccn(CCO)c1	inactive
O=C(O)C1=NN(c2ccc(S(=O)(=O)O)cc2)C(=O)C1	inactive
NC(=O)c1ncn([C@@H]2O[C@H](CO)[C@@H](O)[C@H]2O)n1	inactive
COc1ccc2cc3[n+](cc2c1OC)CCc1cc2c(cc1-3)OCO2	inactive
CC[N+](CC)(CC(=O)Nc1c(C)cccc1C)Cc1ccccc1	inactive
O=C1OC(=O)c2c(Cl)c(Cl)c(Cl)c(Cl)c21	inactive
